The structures appear in SMILES notation. Compounds without any hit were thinned out: in the full panel of roughly 83,000, 20% have a hit.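 For each line, cells grew in 96-well plates with the test compound present at a single concentration for 48 hours.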 A number with no mark means an inactive call. Activity calls are given as the source filed them. How the source made its calls: active means growth percent below 10; inactive means the rest.

Here are results for eight compounds from PubChem BioAssay (NCI).

Test systems include SK-MEL-2 melanoma; EKVX NSCLC; SN12C renal; UO-31 renal; ACHN renal; CAKI-1 renal; A498 renal; CCRF-CEM leukemia; MOLT-4 leukemia; SR leukemia; OVCAR-8 ovarian; OVCAR-5 ovarian; OVCAR-4 ovarian; SK-OV-3 ovarian; IGROV1 ovarian; OVCAR-3 ovarian; HS 578T breast; NCI/ADR-RES ovarian; RPMI-8226 leukemia; TK-10 renal.
Common to all, as to experiment: NCI-60 one-dose screen, 48 h (100 = growth as untreated, 0 = no growth, -100 = all killed)
Common to all, as to settings: 10 µM unless noted

Turning to `COC(=O)c1nc(=S)[nH]c(C(=O)OC)c1C(=O)c1ccccn1`, the growth is 24.9% in the experiment on SK-MEL-2 melanoma; 34.9% in the experiment on EKVX NSCLC; 39.1% in the experiment on SN12C renal; 11.7% in the experiment with UO-31 renal; 10.2% in the experiment on ACHN renal; 15% in the experiment on CAKI-1 renal. Besides, the growth was 145% in the experiment on A498 renal; 10.7% in the experiment with CCRF-CEM leukemia; 2.29% (active) in the experiment on MOLT-4 leukemia; -3.79% (active) in the experiment on SR leukemia; 20.6% with OVCAR-8 ovarian; 57.9% with OVCAR-5 ovarian. Besides, the growth in the experiment with OVCAR-4 ovarian is 25.3%; with SK-OV-3 ovarian, 63.2%; with IGROV1 ovarian it was 24.5%; in the experiment on OVCAR-3 ovarian, 34.5%; with HS 578T breast it was 70.1%; in the experiment with NCI/ADR-RES ovarian, 7.03% (active).
Take `CCCCCCCCCCCCCCNCc1ccccc1`: the growth with SK-MEL-2 melanoma was 96.4%; in the experiment with EKVX NSCLC it was 93.4%; in the experiment on SN12C renal it was 79%; in the experiment with UO-31 renal, 62.4%; in the experiment with ACHN renal, 90.9%; in the experiment with CAKI-1 renal, 82.2%. Further, the growth in the experiment on A498 renal is 92.7%; in the experiment with CCRF-CEM leukemia it was 60.5%; in the experiment on MOLT-4 leukemia, 56.4%; in the experiment with SR leukemia it was 11.8%; in the experiment with RPMI-8226 leukemia, 34.5%; with OVCAR-8 ovarian, 87%. For the same compound, the growth is 105% with OVCAR-5 ovarian; 80.3% in the experiment with OVCAR-4 ovarian; 97.8% with SK-OV-3 ovarian; 97.7% in the experiment on IGROV1 ovarian; 91.4% in the experiment with OVCAR-3 ovarian; 95% with HS 578T breast. In the experiment with NCI/ADR-RES ovarian, the growth is 79.6%.
`CN(C)c1ccc(C(=C2C=CC(=[N+](C)C)C=C2)c2ccc(N(C)C)cc2)cc1` (tested in a mixture with another compound): the growth is -66.9% (active) in the experiment on SK-MEL-2 melanoma; -35.6% (active) in the experiment with EKVX NSCLC; -48.3% (active) in the experiment with SN12C renal; -79.2% (active) with TK-10 renal; -98.6% (active) in the experiment with ACHN renal; -43.7% (active) in the experiment on CAKI-1 renal. For the same compound, the growth was -93.2% (active) in the experiment with A498 renal; -52.6% (active) with RPMI-8226 leukemia; -66.9% (active) with OVCAR-5 ovarian; -40.1% (active) in the experiment on OVCAR-4 ovarian; -81.1% (active) with SK-OV-3 ovarian; -63.8% (active) with IGROV1 ovarian. For the same compound, the growth with OVCAR-3 ovarian was -93.5% (active); in the experiment on HS 578T breast, -1.97% (active); in the experiment with NCI/ADR-RES ovarian, -4.74% (active).
On to `CC(=Nc1ccc(N(C)C)cc1)c1ccccc1`, for which the growth in the experiment on SK-MEL-2 melanoma was 78.4%; in the experiment on SN12C renal, 50.4%; with UO-31 renal, 55%; in the experiment with ACHN renal, 59.8%; in the experiment on CAKI-1 renal, 79.8%; in the experiment with A498 renal, 70.4%. Also, the growth is 52.2% in the experiment with CCRF-CEM leukemia; 66.7% with MOLT-4 leukemia; 32.6% with SR leukemia; 7.42% (active) in the experiment on RPMI-8226 leukemia; 69.9% with OVCAR-4 ovarian; 73% in the experiment on SK-OV-3 ovarian. The growth in the experiment with IGROV1 ovarian is 58.8%; in the experiment with OVCAR-3 ovarian, 25.3%; with NCI/ADR-RES ovarian, 74.7%.
Turning to `COc1ccccc1/C=C\C(=O)c1ccccc1`, the growth in the experiment with SK-MEL-2 melanoma is 87.6%; in the experiment on SN12C renal it was 76.8%; with TK-10 renal, 104%; with ACHN renal it was 77%; with CAKI-1 renal, 83.2%; in the experiment with A498 renal it was 101%. For the same compound, the growth in the experiment with CCRF-CEM leukemia was 11%; in the experiment with MOLT-4 leukemia, 58.1%; in the experiment on SR leukemia, 15.3%; with RPMI-8226 leukemia, -13.3% (active); with OVCAR-8 ovarian it was 75.8%; in the experiment with OVCAR-5 ovarian it was 84%. The growth is 81.2% with OVCAR-4 ovarian; 94.5% in the experiment with SK-OV-3 ovarian; 64.4% in the experiment with IGROV1 ovarian; 110% with OVCAR-3 ovarian; 14.2% with NCI/ADR-RES ovarian.
Take `O=C(/C=C\c1ccccc1)N1c2ccccc2CC1c1c[nH]c2ccccc12` (stereo not drawn): the growth was 61.3% with SK-MEL-2 melanoma; 74.3% in the experiment with SN12C renal; 77.8% in the experiment on TK-10 renal; 79.4% with ACHN renal; 62.8% in the experiment on CAKI-1 renal; 54.2% in the experiment with A498 renal. In addition, the growth with CCRF-CEM leukemia was 68.6%; in the experiment on MOLT-4 leukemia, 44.3%; in the experiment on SR leukemia, 73.5%; in the experiment with RPMI-8226 leukemia it was 55.9%; with OVCAR-5 ovarian it was 76.8%; with OVCAR-4 ovarian it was 62%. The growth with SK-OV-3 ovarian was 60.5%; in the experiment on IGROV1 ovarian it was 47.3%; in the experiment with OVCAR-3 ovarian, 75%; in the experiment with HS 578T breast it was 75.3%; with NCI/ADR-RES ovarian it was 73.6%.
On to `COc1ccc(N=N/N=c2\sc3cc(OC)ccc3n2C)cc1`, for which the growth is 83.8% in the experiment on SK-MEL-2 melanoma; 89% in the experiment on SN12C renal; 106% with TK-10 renal; 97.4% in the experiment with ACHN renal; 96.8% with CAKI-1 renal; 97% in the experiment on A498 renal. Moreover, the growth with CCRF-CEM leukemia is 93.5%; with MOLT-4 leukemia, 92.1%; in the experiment on SR leukemia it was 88.9%; in the experiment with RPMI-8226 leukemia, 77.3%; with OVCAR-8 ovarian, 75.1%; in the experiment on OVCAR-5 ovarian, 98.6%. In addition, the growth is 108% in the experiment on OVCAR-4 ovarian; 86.3% in the experiment on SK-OV-3 ovarian; 91.7% in the experiment on IGROV1 ovarian; 97.8% in the experiment with OVCAR-3 ovarian; 96% in the experiment on HS 578T breast; 109% in the experiment on NCI/ADR-RES ovarian.
For the compound `O=C1NC(=O)/C(=C/C=C/c2ccccc2)S1`, the growth was -6.31% (active) in the experiment on SK-MEL-2 melanoma; 50.6% in the experiment on SN12C renal; 34.1% in the experiment with UO-31 renal; 9.79% (active) in the experiment on ACHN renal; 25.5% in the experiment on CAKI-1 renal; 69.7% with A498 renal. In addition, the growth with RPMI-8226 leukemia was 38.8%; with OVCAR-8 ovarian it was 43.1%; with OVCAR-5 ovarian it was 92.5%; in the experiment on OVCAR-4 ovarian, 70.1%; in the experiment on SK-OV-3 ovarian it was 74.7%; in the experiment with IGROV1 ovarian, -6.36% (active). Further, the growth was 58.3% with OVCAR-3 ovarian and 42.9% in the experiment on NCI/ADR-RES ovarian.
